Assay outcomes deposited in PubChem by several laboratories.
Most compounds without a hit are left out; they make up all but 2.3% or so of the library.
MCL1-BIM inh – MCL1-BIM-BH3 interaction inhibition (human) | Q07820 | GST-MCL1 / FITC-Bim-BH3 fluorescence polarization | inhibition, % at 10.9 µM | actives 0.68% (n = 320,000);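 active means inhibition above the mean inhibition of all tested compounds plus 3 SD, set per campaign, cut at about 40% in these data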;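 further: 0% = DMSO wells and 100% = unlabeled Bim-BH3 peptide control; higher means more loss of mP so more displacement of Bim peptide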
Bcl-xL primary – blocks human Bcl-xL binding to Bim BH3 peptide; GST-Bcl-xL / FITC-Bim BH3 peptide fluorescence polarization; inhibition, % at 10.9 µM; actives 0.7% (n = 320,000);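 active means inhibition above the mean of all tested compounds plus 3 SD, cutoff set per campaign, cut at about 30% in these data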;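 further: 0% = DMSO wells and 100% = unlabeled Bim-BH3 peptide competitor; inhibitors lower millipolarization by displacing the labeled peptide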
Target sequence (Q07817 whole entry, looked up): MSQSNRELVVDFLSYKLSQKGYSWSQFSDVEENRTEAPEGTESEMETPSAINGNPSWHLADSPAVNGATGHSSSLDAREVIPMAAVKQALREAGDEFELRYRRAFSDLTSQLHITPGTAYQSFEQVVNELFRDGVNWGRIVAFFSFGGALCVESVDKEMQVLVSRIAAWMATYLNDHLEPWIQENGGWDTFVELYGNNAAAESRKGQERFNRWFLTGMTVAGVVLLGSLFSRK
Mcl-1 Bim block – disrupts Bim peptide binding to human Mcl-1. actives 0.1% (n = 190,000). Q07820. inhibition, % at 10 µM. Bead-based flow cytometry, Bim peptide-Mcl-1 binding; in the data active means inhibition above about 40%;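 further: 0% = no compound tracer wells and 100% = peptide blocker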
Mcl1 Bid PPI – Mcl-1/Bid interaction inhibition | Q07820 | TR-FRET Mcl-1/Bid-Dy647 peptide binding, 1536-well | inhibition, % at 21.7 µM | actives 0.97% (n = 220,000) | AID 1021;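 active means compounds that cut the binding signal by more than half at the single screening dose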;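 further: His-tagged Mcl-1 with europium anti-His antibody binding Bid BH3 peptide; 0% = Mcl-1 plus peptide wells and 100% = peptide-only wells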
GLD-1 RNA inh – GLD-1-TGE RNA interaction inhibition (C. elegans). Q17339. purified GLD-1 + fluorescein TGE RNA, fluorescence polarization. AID 2280. actives 0.44% (n = 320,000). inhibition, % at 5.96 µM;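 active means percent inhibition above a per-plate cutoff, the plate mean of test compounds plus 3 SD, cut at about 30% in these data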;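 further: 0% = DMSO wells with GLD-1 and probe and 100% = wells lacking GLD-1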
Target sequence (Q17339 whole entry, looked up): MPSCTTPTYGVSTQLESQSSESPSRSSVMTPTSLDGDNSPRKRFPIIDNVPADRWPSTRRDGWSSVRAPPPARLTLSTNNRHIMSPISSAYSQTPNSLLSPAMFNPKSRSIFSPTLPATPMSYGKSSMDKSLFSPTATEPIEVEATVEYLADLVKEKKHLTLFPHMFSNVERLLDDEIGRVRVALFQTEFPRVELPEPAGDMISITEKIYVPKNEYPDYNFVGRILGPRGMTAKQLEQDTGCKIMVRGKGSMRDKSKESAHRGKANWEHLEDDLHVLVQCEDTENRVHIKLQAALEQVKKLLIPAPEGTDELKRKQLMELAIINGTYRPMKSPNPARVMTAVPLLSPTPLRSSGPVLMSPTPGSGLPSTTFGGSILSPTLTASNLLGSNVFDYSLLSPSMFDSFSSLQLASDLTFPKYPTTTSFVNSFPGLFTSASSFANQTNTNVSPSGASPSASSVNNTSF
Mcl1 Noxa PPI – Mcl-1/Noxa interaction inhibition; actives 1.5% (n = 220,000); Q07820; TR-FRET Mcl-1/Noxa peptide binding, 2 h; inhibition, % at 21.7 µM;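 active means compounds that cut the protein-peptide binding signal by more than 50% relative to plate controls in a single-dose test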;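 further: His-tagged Mcl-1 with rhodamine Noxa BH3 peptide and terbium anti-His antibody; 0% = Mcl-1 plus Noxa peptide wells and 100% = peptide-only wells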
BCLXL inh confirm – counter-screen for MCL1 inhibitors: confirmation of human Bcl-xL inhibitors. shares compounds with MCL1-BIM inh. GST-Bcl-xL / FITC-Bim BH3 peptide FP binding. inhibition, % at 10.9 µM. actives 54% (n = 1,700). AID 2166;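 active means inhibition above a cutoff equal to the mean inhibition of all tested compounds plus 3 SD, cut at about 30% in these data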;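 further: 0% = DMSO wells and 100% = unlabeled Bim BH3 control peptide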
MCL1 BIM confirm – MCL1-BIM-BH3 interaction inhibition, confirmation. shares compounds with MCL1-BIM inh. GST-MCL1 / FITC-Bim-BH3 fluorescence polarization. inhibition, % at 10.9 µM. actives 61% (n = 1,700);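 active means inhibition above the average of all tested compounds plus 3 SD, cut at about 40% in these data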;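 further: 0% = DMSO wells and 100% = unlabeled Bim-BH3 control peptide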
* hit, by the source's call; x = not tested or not shown; + = active, no number; ! = not confirmed by another sample.

SMILES	MCL1-BIM inh	Bcl-xL primary	Mcl-1 Bim block	Mcl1 Bid PPI	GLD-1 RNA inh	Mcl1 Noxa PPI	BCLXL inh confirm	MCL1 BIM confirm
Cc1cc(C)cc(NC(=O)CSc2nnc(-c3cc(C)[nH]n3)n2N)c1	-1.2	4.4	x	x	-3.7	x	x	x
O=C(O)c1cc(S(=O)(=O)N2CCCCC2)ccc1N1CCCC1	x	x	x	x	3.0	x	x	x
Cc1cccc2nc3ccccc3cc12	5.2	11.8	x	x	4.6	x	x	x
Cc1ccc(C2CC(=O)N3CN(c4ccc(Br)cc4)CSC3=C2C#N)o1 (stereo unspecified)	26.2	18.2	-5.0	-101.9	-0.7	23.4	x	x
CCOC(=O)COn1c(=O)c(-c2ccc(OC)cc2)[n+]([O-])c2ccccc21	-0.7	3.6	x	x	1.9	x	x	x
O=C(OCC(=O)N1CCOCC1)c1ccc(Cl)cc1[N+](=O)[O-]	-0.2	-0.4	x	x	-2.0	x	x	x
CSc1nc(N)nc(C(C)C)n1	66.4*	6.9	x	6.5	0.0	-1.6	11.6	18.7
Cc1c(F)cccc1NS(=O)(=O)c1ccc2c(c1)c(C)cc(=O)n2C	2.3	4.4	x	x	4.6	x	x	x
Cc1cc2nc3c(=O)[nH]c(=S)[nH]c3nc2cc1NC(=O)C(F)(F)F	+	+	x	x	185.0*	x	184.8*	196.7*
C[C@H]1c2cccc(O)c2C(O)=C2C(=O)[C@]3(O)C(O)=C(C(N)=O)C(=O)[C@@H](N(C)C)[C@@H]3[C@@H](O)[C@@H]21	21.9	9.4	x	-51.7	-0.4	-84.1	x	x
CCN(C[C@H]1N[C@@](Cc2ccccc2)(C(=O)OC)[C@H]2C(=O)N(C)C(=O)[C@@H]12)S(=O)(=O)c1ccc(C(C)(C)C)cc1	x	x	x	x	2.3	x	x	x
Cc1ccc(NC(=O)/C(C#N)=C(\N)C(Cl)(Cl)Cl)nc1	70.3*	72.5*	5.0	-4.2	42.9*	7.7	170.9*	185.5*
COc1ccc(-n2c(Cc3cc(=O)[nH]c(=O)[nH]3)nnc2SCC(=O)NC2CCCC2)cc1	10.2	7.7	0.0	-18.5	17.2	3.9	x	x
COCCNC(=O)/C(C#N)=C/c1c(N2CCN(C)CC2)nc2c(C)cccn2c1=O	6.0	5.7	x	x	-4.5	x	x	x
C=CCn1c(SCC(=O)c2ccc(O)c(O)c2)nnc1-c1ccccc1OC	54.3*	8.6	-2.0	-57.8	3.1	18.7	8.7	17.9
O=C1Nc2ccccc2C1=Nc1ccc(F)cc1	6.7	9.9	x	x	6.2	x	x	x
CCOC(=O)C1=C(Cc2ccc(OC)cc2)C(=O)c2ccccc2C1=O	x	x	0.0	0.5	x	36.7	x	x
COc1ccc(/C=C2\CCc3c2nc2ccccc2c3C(=O)O)cc1OC	85.6*	98.8*	x	-15.9	117.2*	16.2	17.5	12.1
Cn1c(=O)c(-c2cc(Br)ccc2N)nc2ccccc21	-5.0	2.9	-3.0	-75.4	-1.1	-1.6	x	x
N#C/C(=C\c1ccc(-c2ccc(F)cc2)o1)C(=O)Nc1nc(-c2cccs2)cs1	41.4*	27.4	1.0	21.8	9.1	56.7*	45.4*	73.1*
CCN1C(=O)N(c2cccc3ccccc23)C(C)=CC1(C)C	0.5	-2.4	-2.0	-35.2	-6.9	17.6	x	x
CSCC(C)N1CCC(n2nccc2NC(=O)CCCc2ccccc2)CC1 (stereo unspecified)	108.1*	99.0*	x	x	45.0*	x	98.9*	118.6*
NS(=O)(=O)c1cc(C(=O)NC2CCSc3ccccc32)ccc1Cl (stereo unspecified)	79.1*	33.6*	x	x	5.9	x	29.6	70.2*
O=C(CN1C(=O)/C(=C\c2ccc(F)cc2)Oc2ccccc21)N1CCN(c2ccccn2)CC1	2.5	1.4	-4.0	9.3	1.4	-21.8	x	x
O=C(Nc1ccc(Nc2ccncc2)cc1)c1ccc([N+](=O)[O-])cc1	5.6	3.7	x	-5.7	-4.8	7.1	x	x
SMILES	MCL1-BIM inh	Bcl-xL primary	Mcl-1 Bim block	Mcl1 Bid PPI	GLD-1 RNA inh	Mcl1 Noxa PPI	BCLXL inh confirm	MCL1 BIM confirm
O=Cc1c(Sc2ccccn2)nc2ccccn2c1=O	63.1*	53.0*	-5.0	0.0	24.3	-3.1	3.0	8.4
Fc1ccc(C2=CC(c3ccco3)n3ncnc3N2)cc1 (stereo unspecified)	181.0*	152.1*	-4.0	-76.8	95.9*	11.0	10.6	21.7
Cc1nn(-c2ccccc2)c2c1C(c1ccc(O)c(O)c1)N1C(=N2)C(Nc2ccccc2)=Nc2ccccc21 (stereo unspecified)	70.0*	64.2*	3.0	-0.1	94.9*	38.1	17.7	18.5
O=C(NCc1ccccc1)C(c1ccccc1F)N(C(=O)c1csnn1)C1CCCC1 (stereo unspecified)	1.9	0.4	x	x	8.0	x	x	x
O=C(O)c1cc(-c2ccco2)nc2ccc(Br)cc12	140.9*!	95.9*!	4.0	26.3	68.1*!	83.9*!	44.9*	88.5*
COc1ccc2oc(C(=O)N3CCN(S(=O)(=O)c4cccc([N+](=O)[O-])c4)CC3)c(C)c2c1	46.5*	-0.3	x	x	7.3	x	5.7	8.5
CCOC(=O)CN1C=C(c2ccc3ccccc3n2)C(C[N+](=O)[O-])c2ccccc21 (stereo unspecified)	105.7*	101.4*	-3.0	-8.0	-74.2	-1.2	138.4*	171.6*
CN(C(=O)c1ccno1)c1nnc(-c2cnccn2)s1	6.6	5.5	-1.0	-29.2	-6.6	-17.0	x	x
CCOC(=O)C1CCCN(C(=O)C2c3ccccc3Oc3ccccc32)C1 (stereo unspecified)	+	+	-3.0	3.1	188.5*	6.7	42.0*	55.4*
COc1ccc(NC(=O)CC2CC3CCC2C3)cc1S(=O)(=O)N1CCOCC1 (stereo unspecified)	x	x	x	x	1.0	x	x	x
O=C1CCN(Cc2ccccc2)N1	-3.1	2.2	x	x	-0.3	x	x	x
Cc1cc(C(=O)CSc2nnc(-c3cccs3)n2Cc2ccccc2)c(C)n1C	-4.7	-8.1	-1.0	-54.4	5.7	-3.2	x	x
COC(=O)/C(C(C)=O)=C(/C=C/C=C/N(C)C)N(C)C	14.7	11.6	3.0	-53.1	7.0	20.2	x	x
CCOc1ccccc1N1CN(C2CCCCC2)CNC1=S	51.7*	-1.6	x	-20.0	-3.3	25.5	1.7	3.1
CC1=C(C#N)C(=O)OC(C)(C)C1	100.3*	85.7*	0.0	-34.1	62.8*	9.1	34.6*	49.7*
COC(=O)c1ccc(COc2cccc3c2CCN(Cc2ccccc2)C3=O)o1	0.2	0.1	0.0	-1.9	8.9	-7.9	x	x
CC(C)OC(=O)c1c2c(n3ccccc13)C(=O)c1ccccc1C2=O	122.2*	88.9*	8.0	-5.9	-6.9	-3.6	135.8*	151.2*
